Assay results from PubChem BioAssay (EPA / NIEHS).
Results filed as inconclusive are left out. Active and inactive are the calls of the source. The calls were made as follows: active = hit-call score of the fitted dose curve at least 0.9, where 1 is the maximum; inconclusive = response in the unintended direction; inactive = score below 0.9.

Key:
[1] = target: human Peroxisome Proliferator-activated Receptor alpha (PPARa), PPARA (gene 5465) (UniProt Q07869); experiment: ATG_PPARa_TRANS: Attagene TRANS-FACTORIAL HepG2 Assay for human Peroxisome Proliferator-activated Receptor alpha (PPARa) (AID 2283001)
Sequence of human Peroxisome Proliferator-activated Receptor alpha (PPARa), PPARA (gene 5465) (Q07869 whole entry, looked up): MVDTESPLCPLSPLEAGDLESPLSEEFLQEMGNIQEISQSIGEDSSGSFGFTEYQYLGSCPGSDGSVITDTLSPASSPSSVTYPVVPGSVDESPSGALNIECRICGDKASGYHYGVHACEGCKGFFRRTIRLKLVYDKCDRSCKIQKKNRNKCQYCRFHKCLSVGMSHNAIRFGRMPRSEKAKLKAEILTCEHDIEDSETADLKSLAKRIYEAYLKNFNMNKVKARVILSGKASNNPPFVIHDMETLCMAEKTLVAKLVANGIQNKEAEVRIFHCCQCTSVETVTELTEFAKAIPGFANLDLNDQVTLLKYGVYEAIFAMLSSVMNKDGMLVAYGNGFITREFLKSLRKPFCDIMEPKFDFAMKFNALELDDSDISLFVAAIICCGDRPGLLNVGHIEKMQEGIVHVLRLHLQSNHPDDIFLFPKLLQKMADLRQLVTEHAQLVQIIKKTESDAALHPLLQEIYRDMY
Outline: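 Cells (HepG2) are transfected with multiple reporter transcription units, exposed to chemical for 24 h, then total RNA is reverse-transcribed and amplified. Labelled products are quantified by capillary electrophoresis; induction is referenced to DMSO.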

[2] = target: human Peroxisome Proliferator-activated Receptor delta (PPARd), PPARD (gene 5467) (UniProt Q03181); experiment: ATG_PPARd_TRANS: Attagene TRANS-FACTORIAL HepG2 Assay for human Peroxisome Proliferator-activated Receptor delta (PPARd) (AID 2283002)
Sequence of human Peroxisome Proliferator-activated Receptor delta (PPARd), PPARD (gene 5467) (Q03181 whole entry, looked up, the tested form may be a part): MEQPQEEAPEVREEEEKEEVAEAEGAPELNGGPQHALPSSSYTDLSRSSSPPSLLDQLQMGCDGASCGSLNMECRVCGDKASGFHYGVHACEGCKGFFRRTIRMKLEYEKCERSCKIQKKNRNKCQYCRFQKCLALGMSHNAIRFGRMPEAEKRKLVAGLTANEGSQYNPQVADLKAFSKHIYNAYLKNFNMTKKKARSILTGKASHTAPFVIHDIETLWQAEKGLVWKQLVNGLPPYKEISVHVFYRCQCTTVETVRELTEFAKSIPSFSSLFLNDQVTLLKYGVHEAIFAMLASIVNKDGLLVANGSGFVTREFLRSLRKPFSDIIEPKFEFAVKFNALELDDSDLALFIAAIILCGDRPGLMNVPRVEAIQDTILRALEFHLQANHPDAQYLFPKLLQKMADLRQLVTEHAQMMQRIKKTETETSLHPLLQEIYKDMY
Outline: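 HepG2 cells transiently transfected with multiplexed GAL4-UAS reporter units and exogenous chimeric NR-Gal4 proteins; 24 h compound exposure. Reporter mRNA measured by RT-PCR, 6-FAM labelling, HpaI digestion and capillary electrophoresis; gain of signal versus DMSO.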

[3] = target: human Retinoic Acid Receptor beta (RARb), RARB (gene 5915) (UniProt P10826); experiment: ATG_RARb_TRANS: Attagene TRANS-FACTORIAL HepG2 Assay for human Retinoic Acid Receptor beta (AID 2283004)
Sequence of human Retinoic Acid Receptor beta (RARb), RARB (gene 5915) (P10826 whole entry, looked up, the tested form may be a part): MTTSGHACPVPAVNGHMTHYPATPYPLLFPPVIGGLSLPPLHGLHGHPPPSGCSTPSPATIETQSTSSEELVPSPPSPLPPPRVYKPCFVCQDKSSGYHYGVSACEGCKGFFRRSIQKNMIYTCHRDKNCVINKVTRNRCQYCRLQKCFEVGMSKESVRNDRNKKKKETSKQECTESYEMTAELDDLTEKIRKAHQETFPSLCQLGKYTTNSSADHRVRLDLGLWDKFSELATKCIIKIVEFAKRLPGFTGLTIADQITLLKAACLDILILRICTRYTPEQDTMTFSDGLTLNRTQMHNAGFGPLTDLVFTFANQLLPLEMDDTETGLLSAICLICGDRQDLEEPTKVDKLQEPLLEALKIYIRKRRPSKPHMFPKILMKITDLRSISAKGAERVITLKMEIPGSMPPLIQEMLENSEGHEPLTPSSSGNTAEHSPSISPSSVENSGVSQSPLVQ
Outline: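 HepG2 cells transiently transfected with multiplexed GAL4-UAS reporter units expressing chimeric NR–Gal4 fusions; 24 h compound exposure. Reporter mRNA quantified by RT-PCR, 6-FAM labelling, HpaI digestion and capillary electrophoresis; gain-of-signal fitted against DMSO baseline.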

[4] = target: Nuclear receptor subfamily 1 group I member 2 (Homo sapiens) (UniProt O75469); experiment: ATG_PXR_TRANS: Attagene TRANS-FACTORIAL HepG2 Assay for human Pregnane X Receptor (PXR) (AID 2283008)
Outline: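 Transactivation by exogenous PXR–GAL4 fusion measured as reporter transcript induction after 24 h compound treatment of transfected human HepG2 cells. Read-out via RT-PCR and capillary electrophoresis of labelled fragments, fitted upward relative to DMSO.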

[5] = target: human Retinoic Acid Receptor gamma (RARg), RARG (gene 5916) (UniProt P13631); experiment: ATG_RARg_TRANS: Attagene TRANS-FACTORIAL HepG2 Assay for human Retinoic Acid Receptor gamma (RARg) (AID 2283009)
Sequence of human Retinoic Acid Receptor gamma (RARg), RARG (gene 5916) (P13631 whole entry, looked up, the tested form may be a part): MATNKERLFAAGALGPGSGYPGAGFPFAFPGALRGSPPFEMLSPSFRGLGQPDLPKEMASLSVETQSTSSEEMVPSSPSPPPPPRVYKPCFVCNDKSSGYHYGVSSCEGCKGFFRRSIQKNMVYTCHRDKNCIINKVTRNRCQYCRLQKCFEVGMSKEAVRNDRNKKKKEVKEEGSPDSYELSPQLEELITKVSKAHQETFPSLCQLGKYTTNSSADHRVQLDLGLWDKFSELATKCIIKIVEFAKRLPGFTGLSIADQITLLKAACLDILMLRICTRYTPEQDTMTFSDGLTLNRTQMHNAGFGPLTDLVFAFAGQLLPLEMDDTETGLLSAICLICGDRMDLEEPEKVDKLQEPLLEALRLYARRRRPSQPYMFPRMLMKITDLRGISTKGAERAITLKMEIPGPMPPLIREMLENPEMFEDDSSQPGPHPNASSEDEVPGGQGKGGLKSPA
Outline: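 TRANS format measured activity of exogenous NR-GAL4 fusion (RARg) in transfected HepG2 liver cells after 24 h dosing. Induced reporter RNA was detected by RT-PCR/capillary electrophoresis fluorescence, analysed in the positive direction against DMSO.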

[6] = target: Retinoic acid receptor RXR-alpha (Homo sapiens) (UniProt P19793); experiment: ATG_RXRa_TRANS: Attagene TRANS-FACTORIAL HepG2 Assay for human Retinoid X Receptor alpha (RXRa) (AID 2283012)
Sequence of Retinoic acid receptor RXR-alpha (Homo sapiens) (P19793 whole entry, looked up, the tested form may be a part): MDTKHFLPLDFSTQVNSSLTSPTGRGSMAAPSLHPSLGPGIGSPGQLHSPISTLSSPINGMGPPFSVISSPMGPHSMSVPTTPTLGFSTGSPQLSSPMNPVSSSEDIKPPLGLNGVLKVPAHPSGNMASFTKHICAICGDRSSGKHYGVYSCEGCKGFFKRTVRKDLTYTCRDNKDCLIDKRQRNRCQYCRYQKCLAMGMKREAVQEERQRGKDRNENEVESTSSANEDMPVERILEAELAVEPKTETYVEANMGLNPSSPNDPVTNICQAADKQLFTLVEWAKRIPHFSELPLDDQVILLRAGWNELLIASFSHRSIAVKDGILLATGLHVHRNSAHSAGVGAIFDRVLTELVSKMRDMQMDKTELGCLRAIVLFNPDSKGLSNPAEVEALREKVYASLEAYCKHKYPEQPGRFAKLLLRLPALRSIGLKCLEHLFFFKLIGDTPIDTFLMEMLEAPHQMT
Outline: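 Measures exogenous chimeric NR-GAL4 activity in transfected HepG2 liver cells after 24 h of dosing. Induced reporter mRNA was detected by RT-PCR with capillary electrophoresis, and gain of signal was analysed against DMSO.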

[7] = target: human Retinoid X Receptor beta (RXRb), RXRB (gene 6257) (UniProt P28702); experiment: ATG_RXRb_TRANS: Attagene TRANS-FACTORIAL HepG2 Assay for human Retinoid X Receptor beta (RXRb) (AID 2283013)
Sequence of human Retinoid X Receptor beta (RXRb), RXRB (gene 6257) (P28702 whole entry, looked up, the tested form may be a part): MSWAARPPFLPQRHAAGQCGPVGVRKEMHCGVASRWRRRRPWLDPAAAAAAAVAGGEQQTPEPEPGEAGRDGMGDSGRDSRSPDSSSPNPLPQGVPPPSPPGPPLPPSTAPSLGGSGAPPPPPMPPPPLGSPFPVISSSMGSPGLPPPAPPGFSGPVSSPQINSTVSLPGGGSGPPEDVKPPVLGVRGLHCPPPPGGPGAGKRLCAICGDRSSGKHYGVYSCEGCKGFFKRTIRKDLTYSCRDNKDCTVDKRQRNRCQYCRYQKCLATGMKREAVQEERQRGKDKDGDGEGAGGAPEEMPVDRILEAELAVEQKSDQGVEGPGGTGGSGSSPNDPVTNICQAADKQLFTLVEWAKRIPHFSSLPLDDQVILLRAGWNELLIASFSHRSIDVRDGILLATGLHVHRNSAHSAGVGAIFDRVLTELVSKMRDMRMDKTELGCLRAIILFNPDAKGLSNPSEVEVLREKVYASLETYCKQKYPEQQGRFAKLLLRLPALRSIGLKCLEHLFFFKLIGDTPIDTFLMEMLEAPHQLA
Outline: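 Chimeric receptor-Gal4 activity was assessed in transiently transfected human HepG2 cells after 24 h exposure. Transcripts from GAL4-UAS reporters were quantified by fluorescent RT-PCR and capillary electrophoresis, with DMSO as negative control and baseline.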

[8] = target: Peroxisome proliferator-activated receptor gamma (Homo sapiens) (UniProt P37231); experiment: ATG_PPARg_TRANS: Attagene TRANS-FACTORIAL HepG2 Assay for human Peroxisome Proliferator-activated Receptor-gamma (PPARg) (AID 2283007)
Sequence of Peroxisome proliferator-activated receptor gamma (Homo sapiens) (P37231 whole entry, looked up, the tested form may be a part): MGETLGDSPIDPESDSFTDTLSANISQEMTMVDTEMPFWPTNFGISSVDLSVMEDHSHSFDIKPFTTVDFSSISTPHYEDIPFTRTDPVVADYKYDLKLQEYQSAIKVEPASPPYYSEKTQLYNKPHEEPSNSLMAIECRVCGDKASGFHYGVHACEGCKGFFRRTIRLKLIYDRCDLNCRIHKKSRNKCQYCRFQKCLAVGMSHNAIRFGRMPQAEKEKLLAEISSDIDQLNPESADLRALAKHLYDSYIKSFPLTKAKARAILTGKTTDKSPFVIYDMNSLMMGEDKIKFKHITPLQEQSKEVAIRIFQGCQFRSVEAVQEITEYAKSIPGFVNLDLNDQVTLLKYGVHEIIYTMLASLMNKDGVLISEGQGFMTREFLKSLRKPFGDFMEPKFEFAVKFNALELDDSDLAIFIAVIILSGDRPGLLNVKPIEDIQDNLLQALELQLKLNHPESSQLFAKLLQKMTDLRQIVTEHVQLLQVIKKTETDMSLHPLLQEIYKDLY
Outline: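 HepG2 cells transiently transfected with multiplexed GAL4-UAS reporter units and exogenous chimeric NR-Gal4 proteins; reporter mRNA quantified after 24 h compound exposure by RT-PCR, fluorescent labelling, HpaI digestion and capillary electrophoresis; gain-of-signal fitted versus DMSO baseline.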

[9] = target: human RAR-related Orphan Receptor beta (RORb), RORB (gene 6096) (UniProt Q92753); experiment: ATG_RORb_TRANS: Attagene TRANS-FACTORIAL HepG2 Assay for human RAR-related Orphan Receptor beta (RORb) (AID 2283010)
Sequence of human RAR-related Orphan Receptor beta (RORb), RORB (gene 6096) (Q92753 whole entry, looked up, the tested form may be a part): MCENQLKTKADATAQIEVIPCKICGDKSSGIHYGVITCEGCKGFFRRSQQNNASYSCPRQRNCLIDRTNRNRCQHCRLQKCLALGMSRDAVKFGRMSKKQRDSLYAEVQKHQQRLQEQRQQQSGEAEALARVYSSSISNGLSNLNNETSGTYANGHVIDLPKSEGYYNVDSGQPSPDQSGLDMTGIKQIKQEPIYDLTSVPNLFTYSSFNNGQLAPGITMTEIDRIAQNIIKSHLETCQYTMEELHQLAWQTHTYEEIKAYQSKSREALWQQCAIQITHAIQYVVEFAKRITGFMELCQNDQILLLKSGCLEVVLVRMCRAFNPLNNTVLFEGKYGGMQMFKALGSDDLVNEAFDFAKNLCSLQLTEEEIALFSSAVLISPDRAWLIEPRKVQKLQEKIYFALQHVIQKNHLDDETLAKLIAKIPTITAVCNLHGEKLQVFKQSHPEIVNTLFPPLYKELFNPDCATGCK
Outline: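 Transfect HepG2 with multiple GAL4-UAS reporter transcription units; dose chemicals for 24 h; isolate RNA, reverse-transcribe and PCR-amplify reporter sequences; label, digest and resolve fragments by capillary electrophoresis; fit increases relative to DMSO.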

[10] = target: human RAR-related Orphan Receptor gamma (RORg), RORC (gene 6097) (UniProt P51449); experiment: ATG_RORg_TRANS: Attagene TRANS-FACTORIAL HepG2 Assay for human RAR-related Orphan Receptor gamma (RORg) (AID 2283011)
Outline: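 Readout: reporter transcript induction (RT-PCR, fluorescent primer extension, capillary electrophoresis) after 24 h compound exposure of transiently transfected HepG2 cells carrying a RORg-Gal4 chimera and GAL4-UAS reporters; DMSO served as baseline, with increasing signal fitted.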

[11] = target: human Thyroid Receptor alpha (THRa1), THRA (gene 7067) (UniProt P10827); experiment: ATG_THRa1_TRANS: Attagene TRANS-FACTORIAL HepG2 Assay for human Thyroid Receptor alpha (THRa1) (AID 2283014)
Sequence of human Thyroid Receptor alpha (THRa1), THRA (gene 7067) (P10827 whole entry, looked up, the tested form may be a part): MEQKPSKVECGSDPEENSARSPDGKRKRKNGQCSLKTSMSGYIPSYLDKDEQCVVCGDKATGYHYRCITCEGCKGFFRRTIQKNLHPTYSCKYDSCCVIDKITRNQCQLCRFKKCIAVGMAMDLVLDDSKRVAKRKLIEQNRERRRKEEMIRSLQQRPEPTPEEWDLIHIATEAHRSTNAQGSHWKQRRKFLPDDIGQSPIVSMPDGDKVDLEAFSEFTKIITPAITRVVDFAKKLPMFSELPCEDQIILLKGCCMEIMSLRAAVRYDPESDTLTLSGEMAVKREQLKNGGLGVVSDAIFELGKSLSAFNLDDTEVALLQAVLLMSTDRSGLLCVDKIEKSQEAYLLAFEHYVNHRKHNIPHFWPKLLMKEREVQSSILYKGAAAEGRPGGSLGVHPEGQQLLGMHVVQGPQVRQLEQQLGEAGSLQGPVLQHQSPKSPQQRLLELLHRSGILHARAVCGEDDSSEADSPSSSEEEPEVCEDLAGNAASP
Outline: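 HepG2 cells transiently transfected with multiplexed GAL4-UAS reporter units for exogenous chimeric THRa1-Gal4; reporter mRNA measured 24 h after dosing by RT-PCR, 6-FAM labelling, HpaI digestion and capillary electrophoresis. Gain-of-signal fitted versus DMSO baseline.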

[12] = target: Retinoic acid receptor alpha (Homo sapiens) (UniProt P10276); experiment: ATG_RARa_TRANS: Attagene TRANS-FACTORIAL HepG2 Assay for human Retinoic Acid Receptor alpha (RARa) (AID 2283005)
Sequence of Retinoic acid receptor alpha (Homo sapiens) (P10276 whole entry, looked up, the tested form may be a part): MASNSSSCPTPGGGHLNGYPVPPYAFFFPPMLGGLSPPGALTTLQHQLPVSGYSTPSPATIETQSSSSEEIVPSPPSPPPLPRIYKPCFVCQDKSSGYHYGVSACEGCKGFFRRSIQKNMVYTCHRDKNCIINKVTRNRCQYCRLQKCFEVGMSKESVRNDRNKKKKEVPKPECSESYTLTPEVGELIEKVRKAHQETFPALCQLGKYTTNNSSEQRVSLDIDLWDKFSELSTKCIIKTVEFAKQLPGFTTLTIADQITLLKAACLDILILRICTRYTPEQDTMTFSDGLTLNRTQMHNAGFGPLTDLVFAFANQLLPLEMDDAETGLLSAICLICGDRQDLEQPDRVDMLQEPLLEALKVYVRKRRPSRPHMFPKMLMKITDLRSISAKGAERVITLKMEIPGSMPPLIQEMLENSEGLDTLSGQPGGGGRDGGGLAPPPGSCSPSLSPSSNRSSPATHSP
Outline: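 HepG2 cells transiently transfected with multiple reporter units expressing chimeric RARα-GAL4 fusion, with GAL4-UAS-driven reporters. After 24 h compound exposure, reporter mRNA induction quantified by RT-PCR and capillary electrophoresis with fluorescent labeling; gain-of-signal fitted relative to DMSO control.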

Measured: AC50

N#CCCCC(C#N)CCC#N (configuration not stated)
inactive: [1] | [2] | [3] | [4] | [5] | [6] | [7]

CC(C)N1C(=O)c2ccccc2C1=O
inactive: [1] | [2] | [8] | [4] | [9] | [7]

CCCCCCCCCCCCCCCCCC(=O)OCCCCCCCCCCCCCC(C)C
inactive: [1] | [2] | [8] | [4] | [10] | [6] | [7]

CCc1cccc(O)c1
inactive: [1] | [8] | [4] | [9] | [10] | [6] | [11]

CC(=N[Si](C)(C)C)O[Si](C)(C)C
inactive: [1] | [2] | [9] | [10] | [11]

O=C(C=Cc1ccccc1)OCCCc1ccccc1
active: [4] 22.5 µM | [7] 66.6 µM
inactive: [1] | [12] | [5] | [9] | [6]

CCCCOC(=O)C(C)OC(=O)CCC (configuration not stated)
inactive: [1] | [8] | [4] | [10]

c1ccc(Cc2ccccc2)cc1
inactive: [1] | [8] | [4] | [9] | [6] | [7] | [11]

O=S(=O)(O)CCCN1CCOCC1
inactive: [1] | [2] | [8] | [6] | [7]

C1COCO1
inactive: [1] | [8]

CC(CCO)CC(C)(C)C (configuration not stated)
not listed: [2] | [3] | [10] | [11]
inactive: all other assays above

OCC=Cc1ccccc1
inactive: [1] | [2] | [4] | [10] | [11]

CCOc1ccc(NC(C)=O)cc1
inactive: [1] | [8] | [4] | [9] | [10] | [6]

CCC(C)C1CCCCC1=O (configuration not stated)
not listed: [2]
inactive: all other assays above

CCNC(=S)NCC
inactive: [1] | [2] | [8] | [4] | [10] | [7]

CC1=CC[C@@H]2C[C@H]1C2(C)C
inactive: [1] | [2] | [9] | [6] | [11]

C1=COCCC1
inactive: [1] | [3] | [4] | [9] | [10] | [7]

CCCCCC1C(=O)CCC1CC(=O)OC (configuration not stated)
not listed: [2] | [9] | [10] | [11]
inactive: all other assays above
